Each structure is given as a SMILES string. Among all 310,000 compounds or so, about 14,000 (4.5%) showed an effect of 50% or more. The effect is printed as a negative number. The full list was thinned out, with strong results kept by preference.
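Further: peak tail current of the secondary pulse compared with the same well before compound.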

Chain of human ether-à-go-go-related gene (hERG) potassium channel (Q12809 whole entry, looked up): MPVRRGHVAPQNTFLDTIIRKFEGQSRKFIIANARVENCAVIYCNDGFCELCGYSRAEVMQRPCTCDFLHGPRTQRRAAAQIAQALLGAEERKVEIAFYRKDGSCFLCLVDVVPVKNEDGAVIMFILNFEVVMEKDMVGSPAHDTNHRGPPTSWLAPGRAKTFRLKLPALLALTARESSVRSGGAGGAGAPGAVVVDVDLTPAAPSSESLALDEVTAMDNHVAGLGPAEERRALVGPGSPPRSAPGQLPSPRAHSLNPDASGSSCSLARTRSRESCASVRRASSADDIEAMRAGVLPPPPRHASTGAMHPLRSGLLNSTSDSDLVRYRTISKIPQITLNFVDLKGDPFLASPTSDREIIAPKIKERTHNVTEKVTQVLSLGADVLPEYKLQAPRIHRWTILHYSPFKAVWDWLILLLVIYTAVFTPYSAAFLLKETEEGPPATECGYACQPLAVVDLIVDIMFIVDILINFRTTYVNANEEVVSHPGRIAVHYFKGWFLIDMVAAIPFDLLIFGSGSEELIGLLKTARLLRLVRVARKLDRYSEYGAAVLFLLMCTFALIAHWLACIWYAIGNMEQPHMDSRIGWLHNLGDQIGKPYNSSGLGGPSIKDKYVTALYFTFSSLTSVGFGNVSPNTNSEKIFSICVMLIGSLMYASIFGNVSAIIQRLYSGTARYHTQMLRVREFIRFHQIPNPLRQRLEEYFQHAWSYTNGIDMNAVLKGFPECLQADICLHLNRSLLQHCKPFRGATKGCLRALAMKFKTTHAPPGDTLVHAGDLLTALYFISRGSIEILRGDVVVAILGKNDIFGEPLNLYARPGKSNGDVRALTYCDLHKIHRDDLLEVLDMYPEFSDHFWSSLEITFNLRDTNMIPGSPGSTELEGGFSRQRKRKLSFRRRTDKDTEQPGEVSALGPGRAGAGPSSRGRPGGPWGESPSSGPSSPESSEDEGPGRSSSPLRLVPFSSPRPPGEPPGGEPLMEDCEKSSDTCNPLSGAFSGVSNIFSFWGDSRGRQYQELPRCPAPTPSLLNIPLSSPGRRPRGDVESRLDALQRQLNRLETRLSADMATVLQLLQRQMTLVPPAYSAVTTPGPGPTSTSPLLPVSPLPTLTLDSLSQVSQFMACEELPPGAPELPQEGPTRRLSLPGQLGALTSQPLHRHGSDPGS

This assay addresses human ether-à-go-go-related gene (hERG) potassium channel (human, UniProt Q12809). The assay can be described thus: primary screen, population patch clamp on CHO cells stably expressing hERG; higher = less effect of the substance. The procedure: Briefly, Chinese hamster ovary (CHO) cells stably expressing the hERG channel were dislodged from tissue culture flasks and dispensed into PPC plates. […] During the recording, background leak currents were estimated by a 100 ms step to -80 mV from an initial holding potential of -70 mV and subtracted from the subsequent current measurement. The campaign was conducted in two phases using slight differences in recording protocol. In the first phase, the initial voltage pulse used a 100 ms step to -30 mV from a holding potential of -70 mV, a 2 s conditioning step to +25 mV, and a 2 s test step to -30 mV. During the second phase of the screen, the potential during the conditioning step was raised to +45 mV. In both phases of the campaign, a secondary voltage pulse was applied using the same parameters as the second phase initial pulse. The initial and secondary pulses were applied in the absence of compound, and upon application of 1 μM and 10 μM test concentrations. […]
Turning to `COc1cc2cc(CN(CCO)S(=O)(=O)c3ccccc3Cl)c(=O)[nH]c2cc1OC`, the “hERG current change (%, negative = inhibition) at 10uM” value was 0.98%.

Take `O=[N+]([O-])c1ccc(Nc2ccc(Cl)cc2)nc1`: the “hERG current change (%, negative = inhibition) at 10uM” value came out at 21.7%.

As to `CN1CCN(CCCC(=O)c2ccc(C3CCCC3)cc2)CC1.Cl.O`, the “hERG current change (%, negative = inhibition) at 10uM” value is recorded as -50%.

In the case of `CCOC(=O)N1CCN(Cc2nc3cc(NC(=O)CC(C)C)ccc3n2CC)CC1`, the “hERG current change (%, negative = inhibition) at 10uM” value came to -8.18%.

Regarding `O=C(COC(=O)c1ccccc1NC(=O)c1ccco1)Nc1ccc2c(c1)OC(F)(F)O2`, the “hERG current change (%, negative = inhibition) at 10uM” value amounted to 12.2%.

With `CCOC(=O)CSC1=C(C#N)C(c2ccc(C)cc2)C(C(=O)OC)C(=O)N1` (stereo not drawn), the “hERG current change (%, negative = inhibition) at 10uM” value was determined as -4.56%.

For the molecule `COc1ccc2nc(C)cc(N3CCOCC3)c2c1`, the “hERG current change (%, negative = inhibition) at 10uM” value turned out to be -14.6%.

Turning to `Cc1nn(-c2ccccc2)c(Cl)c1C1C(C#N)=C(N)Oc2c1c(=O)oc1ccccc21` (stereo not drawn), the “hERG current change (%, negative = inhibition) at 10uM” value is recorded as 6.87%.

Turning to `c1ccc(CCCN2CCN(c3ccccc3)CC2)cc1`, the “hERG current change (%, negative = inhibition) at 10uM” value was -61.3%.

`COc1ccccc1C(=O)COC(=O)c1nc(Cl)ccc1Cl`: the “hERG current change (%, negative = inhibition) at 10uM” value is reported as -0.91%.

`COC(=O)c1ccc(N2C(=O)Nc3ccccc3N2O)cc1`: the “hERG current change (%, negative = inhibition) at 10uM” value is reported as 12.5%.

Take `O=C(CCC1CC(=O)Nc2ccccc21)NCc1ccc(F)cc1` (stereo not drawn): the “hERG current change (%, negative = inhibition) at 10uM” value was -17.6%.

Consider `Cc1ccc(C2=NOC(=O)/C2=C\c2ccc(C)o2)cc1`, for which the “hERG current change (%, negative = inhibition) at 10uM” value worked out at 6.75%.

Regarding `Cn1cnnc1Sc1ccc(C(F)(F)F)cc1[N+](=O)[O-]`, the “hERG current change (%, negative = inhibition) at 10uM” value is given as 2.45%.

As for `CCN1CCN(c2ccc(S(=O)(=O)N3CCOCC3)cc2NC(=O)COc2ccc(F)cc2Cl)CC1`, the “hERG current change (%, negative = inhibition) at 10uM” value is on record as -24.4%.

Turning to `Cc1c(C)c2ccc(OS(C)(=O)=O)cc2oc1=O`, the “hERG current change (%, negative = inhibition) at 10uM” value is on record as -58.4%.

In the case of `Cc1sc(NC(=O)Cn2[nH]c(=O)c3ccccc3c2=O)nc1-c1ccccc1`, the “hERG current change (%, negative = inhibition) at 10uM” value is 11.6%.

In the case of `COc1ccc(S(=O)(=O)Nc2ccc3oc(C)c(C(=O)O)c3c2)cc1`, the “hERG current change (%, negative = inhibition) at 10uM” value turned out to be 21.3%.

Regarding `CCOc1cccc(OCCn2cnc3ccccc3c2=O)c1`, the “hERG current change (%, negative = inhibition) at 10uM” value is on record as 5.84%.

Consider `CC(=O)Nc1ccc(S(=O)(=O)N2CCN(C(=O)Cc3ccccc3)CC2)cc1`, for which the “hERG current change (%, negative = inhibition) at 10uM” value is on record as -1.44%.

On to `CC1CCCN(CCCNC(=O)CCn2nc(-c3ccccc3)ccc2=O)C1` (stereo not drawn), for which the “hERG current change (%, negative = inhibition) at 10uM” value was -39%.

`CC(C)Cc1cc(CN2CCC(CO)(Cc3ccccc3)CC2)[nH]n1`: the “hERG current change (%, negative = inhibition) at 10uM” value is listed as -71.6%.

As to `CS(=O)(=O)N1CCN(c2ccc(NC(=O)COc3ccccc3)cc2)CC1`, the “hERG current change (%, negative = inhibition) at 10uM” value is recorded as 0.0465%.

For `Cl.O.Oc1ccc2c3c1O[C@H]1c4[nH]c5ccccc5c4C[C@@]4(O)C(C2)N(CC2CC2)CC[C@]314`, the “hERG current change (%, negative = inhibition) at 10uM” value is reported as -55.4%.

As to `Cc1ccc(S(=O)(=O)N2CCCCC2)cc1NC(=O)CSc1nncn1-c1ccccc1`, the “hERG current change (%, negative = inhibition) at 10uM” value is -35.2%.

In the case of `CCN1CCN(C(=O)c2cc3cc([N+](=O)[O-])ccc3oc2=O)CC1`, the “hERG current change (%, negative = inhibition) at 10uM” value is given as -14.4%.

For `CC1CC(C)CN(S(=O)(=O)c2cccc(C(=O)N3CCN(c4ccc(F)cc4)CC3)c2)C1` (stereo not drawn), the “hERG current change (%, negative = inhibition) at 10uM” value is on record as -51.9%.

Consider `O=C(C1CCCN(S(=O)(=O)c2ccc(F)cc2)C1)N1CCCC1` (stereo not drawn), for which the “hERG current change (%, negative = inhibition) at 10uM” value amounted to 5.78%.

On to `Cn1c(CCN2CCCCC2)nc2cc(NC(=O)COc3ccc([N+](=O)[O-])cc3)ccc21`, for which the “hERG current change (%, negative = inhibition) at 10uM” value is -63.1%.

As for `COc1ccc(CN2CCN(S(=O)(=O)c3ccc(F)cc3)CC2)c(OC)c1OC.O=C(O)C(=O)O`, the “hERG current change (%, negative = inhibition) at 10uM” value is on record as -23.4%.

On to `CC(C)CCC(CCN1CCCC1)c1ccc2c(c1)OCO2.O=C(O)C(=O)O` (stereo not drawn), for which the “hERG current change (%, negative = inhibition) at 10uM” value is listed as -78.1%.

On to `CCS(=O)(=O)Nc1ccc(C2=NN(C(=O)c3ccco3)C(c3cccc(F)c3)C2)cc1` (stereo not drawn), for which the “hERG current change (%, negative = inhibition) at 10uM” value was -32.4%.

`CCOC(=O)c1oc2ccc(/C=N/O)c(Cl)c2c1C`: the “hERG current change (%, negative = inhibition) at 10uM” value is 37.3%.

`COC(=O)CCC(=O)N1CCCC(N2CCN(c3ccc(OC)cc3)CC2)C1` (stereo not drawn): the “hERG current change (%, negative = inhibition) at 10uM” value is recorded as -1.47%.

As to `Cc1ccc(-c2noc(CCC(=O)NCc3ccccc3CN3CCOCC3)n2)cc1`, the “hERG current change (%, negative = inhibition) at 10uM” value was -36.5%.

As to `O=C(CCc1nc(-c2ccccc2)no1)NCc1ccccc1CN1CCOCC1`, the “hERG current change (%, negative = inhibition) at 10uM” value is reported as -10.5%.

On to `O=C(O)c1cc(-c2cccs2)nc2ccc(Br)cc12`, for which the “hERG current change (%, negative = inhibition) at 10uM” value was 21%.

Consider `COc1ccc2no[n+]([O-])c2c1`, for which the “hERG current change (%, negative = inhibition) at 10uM” value came to 28.1%.

For the molecule `O=C([O-])/C=C1\CCCc2ccccc2C1O.[Na+]` (stereo not drawn), the “hERG current change (%, negative = inhibition) at 10uM” value was 18.4%.

In the case of `Cl.N=c1sccn1CC(=O)NC(c1ccccc1)c1ccccc1`, the “hERG current change (%, negative = inhibition) at 10uM” value is reported as -63.3%.

Turning to `CCN(CC)Cc1c(C(=O)N/N=C(\C)c2ccncc2)nnn1-c1nonc1N`, the “hERG current change (%, negative = inhibition) at 10uM” value is given as -80.3%.

`Cc1ccc(-c2nn3c(C)nnc3c3ccccc23)cc1S(=O)(=O)NCc1ccco1`: the “hERG current change (%, negative = inhibition) at 10uM” value is on record as -33.3%.

With `CN(C(=O)Nc1ccccc1)C1CCCCC1`, the “hERG current change (%, negative = inhibition) at 10uM” value was found to be 10.2%.

Regarding `COc1ccc(CN2CCC(n3nccc3NC(=O)C3CC3)CC2)cc1O`, the “hERG current change (%, negative = inhibition) at 10uM” value is recorded as -58.8%.

As to `CC1(C)CC(N2CCCC2)=CC(=[N+]2CCCCCC2)C1.[I-]`, the “hERG current change (%, negative = inhibition) at 10uM” value is reported as -8.68%.
